Source: PubChem (National Center for Advancing Translational Sciences (NCATS))
TexasRed fluor: counter-screen for TRb-SRC2 inhibitors: fluorescence interference; Potency, µM (series often up to 106 µM); TRb/SRC2 Texas Red total fluorescence interference; hit rate 0.29% among 280,000; active = well fitted curve in either direction with a large enough effect; inconclusive = small, poorly fitted or top-dose-only effect
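Human TRβ ligand-binding domain (0.6 uM) and Texas Red SRC2 peptide (20 nM) in Tris buffer with 1 uM T3 and 5% DMSO were incubated with pinned compound for 5 hr at ambient temperature. Total fluorescence was computed as S + 2P (555/632 nm).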
Tau FP inhib: tau fibrillization inhibition (FP) | P10636 | K18 P301L tau heparin fibrillization, Alexa594 FP, 6 h | Potency, µM (titrated, usually from 57.7 µM), actives largely listed as inhibitors | hit rate 0.39% among 280,000 | AID 1468; note: nearly all actives have a fitted effect of over 55% in size
Target sequence (P10636 561-689 P618L limits assumed): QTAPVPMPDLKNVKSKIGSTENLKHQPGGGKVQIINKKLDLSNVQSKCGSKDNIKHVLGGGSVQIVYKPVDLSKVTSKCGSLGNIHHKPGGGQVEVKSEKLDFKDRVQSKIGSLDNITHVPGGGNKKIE
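Human tau K18 […] P301L fragment, 15 uM unlabeled plus 0.24 uM Alexa 594-labeled tau (final), with compound and 20 uM heparin in 100 mM sodium acetate pH 7; 6 hr at 37 C, then Alexa 594 FP read.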
Tau fluor counter: counter-screen for tau fibril formation inhibitors; tau K18 P301L Alexa594 fluorescence, heparin fibrillization; Potency, µM (top dose mostly 57.7 µM); hit rate 0.93% among 280,000; AID 1463; note: nearly all actives have a fitted effect of over 55% in size
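Human K18 P301L tau (15 uM unlabeled plus 0.24 uM Alexa 594-labeled, final) in 100 mM sodium acetate pH 7 was mixed with compound and 20 uM heparin and incubated 6 hr at 37 C.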
Tau fibril ThT: inhibitors of human tau fibril formation, thioflavin T binding; AID 1460; recombinant tau K18 P301L (four-repeat tau fragment), heparin-induced fibrillization, ThT fluorescence; hit rate 2.1% among 270,000; P10636; Potency, µM (series often up to 57.4 µM), most hits filed as inhibitors; note: nearly all actives have a fitted effect of over 55% in size
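K18 P301L tau (15 uM + 0.24 uM Alexa 594-tagged), heparin 20 uM, NaOAc pH 7, 6 h 37 C; ThT 30 uM, 1 h RT, ex 450/em 510 nm.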
TRb-SRC2 inh: TRbeta-SRC2 interaction inhibition; TRbeta-SRC2 peptide binding, fluorescence polarization; receptor liganded with 1 µM T3; Potency, µM (doses to about 106 µM), hits mostly inhibitors; hit rate 0.065% among 280,000; AID 1469; note: nearly all actives have a fitted effect of over 50% in size
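Polarization signal, normalized between peptide-alone and full complex controls, measured compound effects on T3-liganded human TRb LBD (0.6 uM) binding 20 nM Texas Red SRC2 peptide after 5 hr.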
GoLoco inh red: RGS12 GoLoco-Gai1 interaction inhibition; Potency, µM (highest dose often 61.6 µM), actives largely listed as inhibitors; Gai1:RGS12 GoLoco peptide FP, rhodamine, 10 min; hit rate 0.44% among 230,000; active = well fitted inhibition curve with a large enough effect, not every such curve was filed as active; inactive = no such curve, though single readings can be large or run the other way; note: nearly all actives have a fitted effect of over 30% in size
Target sequence (P63096 whole entry, looked up): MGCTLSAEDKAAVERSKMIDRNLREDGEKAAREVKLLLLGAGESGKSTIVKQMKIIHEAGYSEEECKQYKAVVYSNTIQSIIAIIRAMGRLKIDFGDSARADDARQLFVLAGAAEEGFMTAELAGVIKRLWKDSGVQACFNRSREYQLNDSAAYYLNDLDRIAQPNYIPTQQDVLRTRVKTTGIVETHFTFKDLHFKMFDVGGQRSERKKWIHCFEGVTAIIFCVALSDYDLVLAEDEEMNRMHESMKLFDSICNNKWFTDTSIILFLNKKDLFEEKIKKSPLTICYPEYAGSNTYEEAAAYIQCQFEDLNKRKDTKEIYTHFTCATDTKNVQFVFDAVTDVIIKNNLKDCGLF
Of the large screens only hits and unclear results are named; the others gave an inactive call; ! = repeats disagree; [ ] = remark or other dose. Rows were chosen to be rich in hits. Some 3.2% of all compounds tested hit in one or more screens of this group. Unless noted, calls come from the whole dose curve; as a rule, active = well fitted curve in the direction sought with a large enough effect; inconclusive = small, poorly fitted or top-dose-only effect, or another doubt; inactive = no such curve, though single readings can be large; an effect the other way counts as inactive or inconclusive.

CN(C)c1ccc(/C=C/c2cc[n+](C)cc2)cc1	TexasRed fluor 45µM[fluorescent], Tau FP inhib inconclusive, Tau fluor counter 14µM[fluorescent], Tau fibril ThT 4µM, TRb-SRC2 inh inconclusive
Nc1ccc(S(N)(=O)=O)cc1	none
N=c1oc2c3c4c(cc2cc1C(=O)Nc1ccccc1)CCCN4CCC3	GoLoco inh red 4µM
COc1ccc(C(=O)/C=C/c2cn(CC(O)CN3CCOCC3)c3ccccc23)cc1 (stereo not drawn)	Tau FP inhib inconclusive, Tau fluor counter inconclusive, Tau fibril ThT 10µM
CCC(C)CC(C)CC(C)C(=O)/C=C(/O)C(C)CC(C)C/C=C/C(C)C(O)C(C)C(O)CC1CCC(C)(C)O1 (stereo not drawn)	none (no result: Tau FP inhib, Tau fluor counter, Tau fibril ThT, GoLoco inh red)
COc1ccc(OC)c(NC(=O)c2c(NCc3ccc(N(C)C)cc3)sc3c2CCCC3)c1	Tau fluor counter inconclusive, Tau fibril ThT inconclusive (no result: GoLoco inh red)
Cc1ccc(NC(=S)Nc2ccc(C(C)C)cc2)cc1S(=O)(=O)N1CCCCCC1	Tau FP inhib 13µM, Tau fluor counter 7.9µM[quencher]
Cc1cc[n+](-c2[nH]c(=O)sc2/C=N/N=C(\[O-])CCn2c3ccccc3c3ccccc32)cc1	Tau FP inhib inconclusive, Tau fluor counter inconclusive, Tau fibril ThT 28µM
NC1(C(=O)O)C[C@H](C(=O)O)[C@H](C(=O)O)C1 (stereo partly drawn)	none
COC(=O)/C(=C/Nc1ccc(O)cc1)[N+](=O)[O-]	Tau FP inhib inconclusive, Tau fluor counter inconclusive, Tau fibril ThT 17.8µM, TRb-SRC2 inh inconclusive
CSc1nsc(N/N=C/c2ccccc2)c1C#N	Tau fluor counter inconclusive, Tau fibril ThT inconclusive
Cc1[nH]c2ccccc2c1C1=NNC(=Nc2ccc(F)cc2)SC1	Tau FP inhib inconclusive, Tau fluor counter 11.2µM[quencher], Tau fibril ThT 14.1µM
COc1ccc(Cn2c(O)cc(=O)[nH]c2=O)cc1	Tau fibril ThT inconclusive
C=CCN1c2ccccc2[C@]23C[C@@H](C(=O)OC)N(S(=O)(=O)CCCC)C2=NC(C(=O)OC)=C(C(=O)OC)[C@H]13	none
Cc1cc(-c2ccccc2)nc(-c2ccccc2)c1C	Tau fibril ThT 3.2µM
Cc1cc(N2CCN(C)CC2)nc2ccc(NC(=O)c3cccnc3Cl)cc12	Tau fibril ThT inconclusive
Cc1cccc(NC(=O)c2nc[nH]c2C(=O)N[C@@H](Cc2ccccc2)C(=O)OCc2ccccc2)c1	Tau FP inhib 11µM, Tau fluor counter inconclusive, Tau fibril ThT inconclusive
Cc1oc(-c2ccccc2)cc1C(=O)Nc1ccc(N(C)C)cc1	Tau fluor counter 14µM[quencher], Tau fibril ThT 13µM
CCc1nnc(NS(=O)(=O)c2ccc(NC(=O)OC)cc2)s1	none
COc1ccc(NC(=S)Nc2ccc(C)c(S(=O)(=O)N3CCCCC3)c2)cc1	Tau FP inhib inconclusive, Tau fluor counter 32µM[quencher]
Cn1c(=O)c2[nH]c(N=Nc3ccc(N)cc3N)nc2n(C)c1=O	Tau fluor counter inconclusive, Tau fibril ThT 14.1µM
O=C(/C=C\c1ccco1)NC(=S)Nc1ccccc1O	Tau fluor counter inconclusive, Tau fibril ThT 20µM
Cc1ccc(-c2noc(CSc3nnc(C)n3-c3ccc(C)cc3)n2)cc1	TexasRed fluor 0.112µM[quencher] (no result: GoLoco inh red)
CC1=NN(c2nc(-c3ccccc3)cs2)C(=O)C1	Tau fluor counter inconclusive, Tau fibril ThT inconclusive
Cc1ccc(C(=O)NN2C(=O)/C(=C/c3cn(C)c4ccccc34)SC2=S)cc1	GoLoco inh red 22µM
COc1ccc(Nc2c(-c3ccc(C)o3)nc3cc(C)ccn23)cc1	Tau fluor counter inconclusive, Tau fibril ThT inconclusive (no result: GoLoco inh red)
N#Cc1ccccc1CSc1nnc(-c2ccc(Br)cc2)o1	none (no result: GoLoco inh red)
O=C(O)C1(C(=O)Nc2ccc(Cl)cc2Cl)CC1	none (no result: Tau FP inhib, Tau fluor counter, Tau fibril ThT, GoLoco inh red)
CNC(=O)N(O)C1N(/N=C/c2cccnc2)C(=S)SC1(C)C (stereo not drawn)	none
Cc1ccc(/C=C/C(=O)Nc2ccc3nc(N4CCC(C)CC4)cc(C)c3c2)cc1	Tau fluor counter 6.3µM[quencher], Tau fibril ThT 2.5µM (no result: GoLoco inh red)
Cc1ccc(Cn2cc(CCC(=O)NCC(C)c3ccccc3)c3ccccc32)cc1 (stereo not drawn)	Tau fibril ThT inconclusive (no result: GoLoco inh red)
Cc1c(C#N)c(O)n(C)c(=O)c1N=Nc1ccc(S(N)(=O)=O)cc1	Tau fibril ThT 3.98µM
CCC12CCCN3CCc4c(n(c5ccccc45)C(O)(C(=O)OC)C1)C32 (stereo not drawn)	Tau FP inhib inconclusive, Tau fluor counter inconclusive, Tau fibril ThT 18µM
CC(=O)Nc1ccc(C2NC(C(=O)O)CCC2C)cc1 (stereo not drawn)	none (no result: GoLoco inh red)
O=C1C2C3C=CC(C3=C(c3ccccc3)c3ccccc3)C2C(=O)N1Cc1ccccc1 (stereo not drawn)	GoLoco inh red 14.1µM
Cc1[nH]nc(N)c1N=Nc1ccc(Br)cc1	Tau fluor counter inconclusive, Tau fibril ThT 11.2µM
CC(=O)OC1CCC(C(C)(C)C)CC1 (stereo not drawn)	none (no result: Tau FP inhib, Tau fluor counter, Tau fibril ThT, GoLoco inh red)
CO[C@H]1COC(=O)C/C=C\[C@@H](C)COC(=O)[C@@H](C)NC(=O)C/C=C\[C@@H]1C	none (no result: GoLoco inh red)
Fc1ccc(F)c(C2=NNC(=Nc3ccccc3F)SC2)c1	none
COc1cc(/C=C2\SC(=O)N(c3ccc(O)cc3)C2=O)cc(OC)c1OC	none
COc1ccc(/C=C\c2onc(C)c2S(=O)(=O)N2CCC(C(=O)Nc3cccc(C)c3C)CC2)cc1	Tau FP inhib inconclusive (no result: GoLoco inh red)
O=C(CNc1cccc2ccccc12)N/N=C/C=C/c1ccco1	Tau fluor counter 15.8µM[quencher], Tau fibril ThT inconclusive
COC(=O)CC[C@@H](C)[C@@H]1CC[C@@H]2[C@@H]3CC[C@H]4C[C@@H](O)CC[C@@]4(C)[C@@H]3CC[C@]21C	none (no result: TexasRed fluor, Tau FP inhib, Tau fluor counter, Tau fibril ThT, TRb-SRC2 inh)
Cc1cc(N2CCN(C)CC2)nc2ccc(NC(=S)NC3CC3)cc12	none
Cc1ccc(NC(=O)C2CCCN(c3ncnc4onc(C)c34)C2)c(Cl)c1 (stereo not drawn)	none (no result: GoLoco inh red)
CCCN[C@@H](C)C(=O)Nc1ccccc1C	none (no result: Tau FP inhib, Tau fluor counter, Tau fibril ThT)
Cc1ccc(C)c(Cn2c(=O)n(-c3ccc(Cl)cc3)c(=O)c3c(C)c(C)sc32)c1	none (no result: GoLoco inh red)
O=C1Nc2cc3c(cc2C1=O)sc1ccccc13	Tau fluor counter inconclusive, Tau fibril ThT 1.12µM
CCCCCCCCCCCCCCCCOC[C@H](COP(=O)([O-])OCC[N+](C)(C)C)OC(=O)CCCCCCCC(=O)O	none (no result: Tau FP inhib, Tau fluor counter, Tau fibril ThT, GoLoco inh red)
COC(=O)C(=C/C=C/c1ccco1)C(=O)OC	Tau fibril ThT inconclusive
